The values below come from PubChem BioAssay (NCATS).

Values joined by “and” are separate entries in the source; they are usually repeats but may differ in a detail not shown here. Equal values may be shown once. Results filed as inconclusive are left out. A number with no mark means an inactive call. Active and inactive are the calls of the source. The call rests on the fitted dose curve; in most records, active means well fitted inhibition curve with a large enough effect; inconclusive means small, poorly fitted or top-dose-only effect; inactive means flat fitted curve, though single readings scatter.
Further: nearly all actives have a fitted effect of over 60% in size.

One experiment deals with NIH3T3. Kind of experiment: Cytotoxic Profiling of Annotated Libraries Using Quantitative High-Throughput Screening (AID 1296008). On max response: on the % scale 0 is the no-effect control and ±100 the full control effect. To be noted: Five cell lines viability, CellTiter-Glo ATP luminescence, 48-72 h; max response: hits give low values. An outline of the steps: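 Cytotoxicity was measured as CellTiter-Glo ATP luminescence, read after 10 min at room temperature. Compound treatment of the cells lasted 48 or 72 hr at 37 degrees Celsius in a qHTS format.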
On to `CC(Cc1ccccc1)N(C)Cc1ccco1` (stereo unspecified), for which the max response is -7.67%.

As for `CCC1(c2ccccc2)C(=O)N(COC)C(=O)N(COC)C1=O`, the compound was classed as inactive.

For `C[C@]12CCC(=O)C=C1CC[C@@H]1[C@@H]2CC[C@]2(C)C(=O)CC[C@@H]12`, the max response was -1.13%.

For the compound `C[C@](O)(CS(=O)(=O)c1ccc(F)cc1)C(=O)Nc1ccc(C#N)c(C(F)(F)F)c1`, the max response is -9.3%.

As to `c1ccc2c(c1)sc1ccccc12`, the compound was called inactive.

Consider `CCN[C@@H](C)Cc1cccc(C(F)(F)F)c1`, for which the max response is 2.4%.

For `CCCOC(=O)c1cncn1C(C)c1ccccc1` (stereo unspecified), the max response is 3.77%.

With `CNC(C)(C)Cc1ccccc1`, the max response is 2.82%.

In the case of `c1ccc(CN2CCNCC2)cc1`, the max response was -5.38%.

In the case of `O=C(Nc1ccc(Br)cc1)c1cc(Br)cc(Br)c1O`, the max response is -23.1%.

`COC1CC(=C(c2cccs2)c2cccs2)C[N+](C)(C)C1` (stereo unspecified): the max response is 0.648%.

`CNCC(=O)c1ccc(O)c(O)c1`: the max response is -2.19%.

Turning to `O=c1[nH]oc2c1CCNC2`, the max response was -9.67%.

Regarding `CN1CCC(O)(c2ccc(F)cc2)C(C(=O)c2ccc(F)cc2)C1` (stereo unspecified), the max response was 2.95%.

As for `CCC(C)C(C)(COC(N)=O)COC(N)=O` (stereo unspecified), the compound was called inactive.

Turning to `c1ccc(N2CCNCC2)cc1`, the outcome was inactive.

As to `COc1cccc(C(=O)CCN[C@@H](C)[C@H](O)c2ccccc2)c1`, the max response was -18.8%.

`NC1=NC(=O)C(c2ccccc2)O1` (stereo unspecified): the max response is 3.43%.

For `CCN(CCO)CCn1c(Cc2ccccc2)nc2c1c(=O)n(C)c(=O)n2C`, the max response is -7.24%.

Consider `CCN[C@H](C)Cc1cccc(C(F)(F)F)c1`, for which the max response was -0.0448%.

For `CC(Cc1ccccc1)NCCn1cnc2c1c(=O)n(C)c(=O)n2C` (stereo unspecified), the max response is -0.181%.

On to `C[C@]12CCC(=O)C=C1CC[C@@H]1[C@@H]2CC[C@@]2(C)[C@H]1CC[C@]2(C)O`, for which the max response was -3.69%.

`NCCc1ccc(O)cc1`: the result was inactive.

On to `CCC(C)(C)c1ccc(O)cc1`, for which the max response was 3.56%.

Take `CC(C)=CC1C(C(=O)OCN2C(=O)C3=C(CCCC3)C2=O)C1(C)C` (stereo unspecified): the max response was -1.87%.

For the compound `C=C(C)[C@H]1CN[C@H](C(=O)O)[C@H]1CC(=O)O`, the compound was called inactive.

With `CC(C(=O)c1ccccc1)N(C)C` (stereo unspecified), the max response was -10.7%.

`CN1C(=O)NC(=O)C(C)(C2=CCCCC2)C1=O` (stereo unspecified): the compound was called inactive.

With `CC[N+]1(CC)CCC(OC(=O)C(O)(c2ccccc2)c2ccccc2)C1` (stereo unspecified), the max response is 4.46%.

Turning to `Nc1ccccc1C(=O)O`, the max response was 3.28%.

For the compound `CCN(CC)CCc1c[nH]c2ccccc12`, the max response was -2.44%.

With `CCC1(c2ccc(N)cc2)CCC(=O)NC1=O` (stereo unspecified), the max response was 1.87% and -15.6%.

Turning to `O=C(CCCN1CCC2(CC1)C(=O)NCN2c1ccccc1)c1ccc(F)cc1`, the compound was called inactive.

Consider `CC(=O)NC1CCSC1=O` (stereo unspecified), for which the max response was 2.68%.

With `O=C1CN=C(c2ccccc2)c2cc([N+](=O)[O-])ccc2N1`, the max response was -0.271%.

`O=P1(N(CCCl)CCCl)NCCCO1` (stereo unspecified): the max response was -16.8% and -12.6%.

`COC(=O)C(Cl)C(=O)OC`: the max response was -7.3%.

Turning to `O=C(N/N=C/c1ccc([N+](=O)[O-])o1)c1cc([N+](=O)[O-])cc([N+](=O)[O-])c1O`, the max response was 1.92%.

As for `CC1(C)C(C=C(Cl)Cl)C1C(=O)OC(C#N)c1cccc(Oc2ccccc2)c1` (stereo unspecified), the call was inactive.

Another experiment relates to HACAT. Kind of experiment: qHTS assay to identify novel small-molecules to repurpose for Merkel cell carcinoma treatment (AID 1296009). To be noted: MCC and control cell lines, CellTiter-Glo viability, 72 h; at 44.8 µM (top of the series) unless noted. The method, boiled down:
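Cell viability measured by CellTiter-Glo following 72 hr compound treatment at 37 degree celsius, with NPC and MIPE libraries tested in 8- and 11-point concentration series.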
(In qHTS, concentration-response curves come from the screen itself.)
Turning to `CC(Cc1ccccc1)N(C)Cc1ccco1` (stereo unspecified), the compound was called inactive.

Regarding `C[C@](O)(CS(=O)(=O)c1ccc(F)cc1)C(=O)Nc1ccc(C#N)c(C(F)(F)F)c1`, the compound was classed as inactive.

For the compound `CCN[C@@H](C)Cc1cccc(C(F)(F)F)c1`, the compound was classed as inactive.

`CCCOC(=O)c1cncn1C(C)c1ccccc1` (stereo unspecified): the compound was called inactive.

Consider `CNC(C)(C)Cc1ccccc1`, for which the call was inactive.

In the case of `c1ccc(CN2CCNCC2)cc1`, the outcome is “inactive [at 155 µM]”.

Regarding `O=C(Nc1ccc(Br)cc1)c1cc(Br)cc(Br)c1O`, the outcome was inactive.

Consider `CNCC(=O)c1ccc(O)c(O)c1`, for which the call was inactive.

With `O=c1[nH]oc2c1CCNC2`, the result was inactive.

`CN1CCC(O)(c2ccc(F)cc2)C(C(=O)c2ccc(F)cc2)C1` (stereo unspecified): the compound was classed as inactive.

As to `c1ccc(N2CCNCC2)cc1`, the result was inactive.

Turning to `COc1cccc(C(=O)CCN[C@@H](C)[C@H](O)c2ccccc2)c1`, the outcome was inactive.

Regarding `NC1=NC(=O)C(c2ccccc2)O1` (stereo unspecified), the compound was called inactive.

`CCN(CCO)CCn1c(Cc2ccccc2)nc2c1c(=O)n(C)c(=O)n2C`: the call was inactive.

`CCN[C@H](C)Cc1cccc(C(F)(F)F)c1`: the outcome was “inactive [at 92 µM]”.

Regarding `CC(Cc1ccccc1)NCCn1cnc2c1c(=O)n(C)c(=O)n2C` (stereo unspecified), the outcome was “inactive [at 92 µM]”.

Take `C[C@]12CCC(=O)C=C1CC[C@@H]1[C@@H]2CC[C@@]2(C)[C@H]1CC[C@]2(C)O`: the result was inactive.

As for `CC(C)=CC1C(C(=O)OCN2C(=O)C3=C(CCCC3)C2=O)C1(C)C` (stereo unspecified), the call was inactive.

Turning to `C=C(C)[C@H]1CN[C@H](C(=O)O)[C@H]1CC(=O)O`, the outcome was inactive.

Regarding `CC(C(=O)c1ccccc1)N(C)C` (stereo unspecified), the outcome was inactive.

Consider `CC[N+]1(CC)CCC(OC(=O)C(O)(c2ccccc2)c2ccccc2)C1` (stereo unspecified), for which the call was inactive.

Take `Nc1ccccc1C(=O)O`: the result was inactive.

Regarding `O=C(CCCN1CCC2(CC1)C(=O)NCN2c1ccccc1)c1ccc(F)cc1`, the call was inactive.

As for `O=C1CN=C(c2ccccc2)c2cc([N+](=O)[O-])ccc2N1`, the outcome was inactive.

In the case of `O=P1(N(CCCl)CCCl)NCCCO1` (stereo unspecified), the call was inactive.

Consider `O=C(N/N=C/c1ccc([N+](=O)[O-])o1)c1cc([N+](=O)[O-])cc([N+](=O)[O-])c1O`, for which the result was inactive.

With `CC1(C)C(C=C(Cl)Cl)C1C(=O)OC(C#N)c1cccc(Oc2ccccc2)c1` (stereo unspecified), the outcome was inactive.
